An excerpt weighted towards active compounds, which were near 19% of everything screened.
DT40 TDP1 CPT: qHTS for Inhibitors of human tyrosyl-DNA phosphodiesterase 1 (TDP1): qHTS in cells in presence of CPT; chicken DT40 Tdp1-/-;hTDP1 cells + 20 nM CPT, ATP luminescence, 48 h; Potency, µM (titrated, usually from 46.2 µM), most hits filed as inhibitors; actives 12% (n = 420,000); note: nearly all actives have a fitted effect of over 55% in size
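Chicken DT40 Tdp1-/- cells complemented with human TDP1, 400 cells/well, exposed to compounds plus 20 nM camptothecin for at least 48 h at 37 C; viability read as ATP content by CellTiter-Glo luminescence.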
RORg inh: qHTS for inhibitors of ROR gamma transcriptional activity; Nuclear receptor ROR-gamma (Mus musculus), P51450; Drosophila S2 Gal4-RORgamma UAS-luciferase reporter, 20 h; Potency, µM (doses to about 53.6 µM), most hits filed as inhibitors; actives 5.4% (n = 310,000); note: nearly all actives have a fitted effect of over 60% in size
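In this cell-based reporter format, copper sulfate (700 uM final) drives Gal4–ROR gamma fusion expression from a metallothionein promoter in Drosophila Schneider cells; compounds preincubated 1 hr, reporter read after 20 hr at ambient temperature.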
DT40 TDP1 no CPT: qHTS for Inhibitors of human tyrosyl-DNA phosphodiesterase 1 (TDP1): qHTS in cells in absence of CPT. DT40 Tdp1-/- hTDP1 cells, no CPT, ATP luminescence, 48 h. Potency, µM (top dose mostly 46.2 µM), actives largely listed as inhibitors. actives 15% (n = 420,000); note: nearly all actives have a fitted effect of over 55% in size
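Chicken DT40 Tdp1-/- cells complemented with human TDP1, screened without camptothecin (DMSO vehicle only), 400 cells/well. Compounds pin-transferred, cells incubated at 37 °C for at least 48 hr. Growth read as ATP-dependent luminescence (CellTiter-Glo, 30 min at RT).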
Gal4-VP16 FLuc: VP16 counterscreen qHTS for inhibitors of ROR gamma transcriptional activity; Drosophila S2 Gal4-VP16 UAS-luciferase, luminescence, 20 h; Potency, µM (top dose mostly 53.6 µM), most hits filed as inhibitors; actives 3.5% (n = 310,000); AID 2546, 2010;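 note: Gal4-VP16 expression switched on by copper sulfate through the metallothionein promoter; nearly all actives have a fitted effect of over 50% in size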
TDP1 block: qHTS Assay for Inhibitors of Tyrosyl-DNA Phosphodiesterase (TDP1); recombinant TDP1, AlphaScreen DNA substrate cleavage; Potency, µM (highest dose often 130 µM), hits mostly inhibitors; actives 0.28% (n = 350,000); note: nearly all actives have a fitted effect of over 40% in size
Target sequence (Q9NUW8 whole entry, looked up): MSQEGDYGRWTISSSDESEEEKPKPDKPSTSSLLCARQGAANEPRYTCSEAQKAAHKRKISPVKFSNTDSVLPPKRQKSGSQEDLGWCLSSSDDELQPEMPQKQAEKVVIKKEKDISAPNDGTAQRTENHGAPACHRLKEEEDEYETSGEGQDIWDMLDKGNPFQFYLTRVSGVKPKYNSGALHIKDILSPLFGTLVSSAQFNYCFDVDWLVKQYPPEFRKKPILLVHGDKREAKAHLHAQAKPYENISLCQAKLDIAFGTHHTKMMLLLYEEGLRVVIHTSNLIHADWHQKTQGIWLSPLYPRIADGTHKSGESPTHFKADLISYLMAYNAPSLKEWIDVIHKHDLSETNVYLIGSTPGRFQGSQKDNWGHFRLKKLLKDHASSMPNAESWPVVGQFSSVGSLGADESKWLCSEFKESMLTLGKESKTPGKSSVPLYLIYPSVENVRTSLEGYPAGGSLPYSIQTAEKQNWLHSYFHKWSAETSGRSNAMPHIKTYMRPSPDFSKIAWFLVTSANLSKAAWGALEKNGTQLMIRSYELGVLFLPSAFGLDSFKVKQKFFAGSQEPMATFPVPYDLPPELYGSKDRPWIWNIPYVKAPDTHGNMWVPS
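Here, a 5' biotin and 3' phosphotyrosine-FITC DNA oligonucleotide reports Tdp1 activity: intact substrate bridges AlphaScreen beads, while cleavage leaves a 3' phosphate and drops signal. All incubations at room temperature.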
A number is an active result; 0 = inactive; ? = inconclusive; - = no result shown; [ ] = another dose, or the depositor's remark. Calls come from the whole dose curve; as a rule, active = well fitted curve in the direction sought with a large enough effect; inconclusive = small, poorly fitted or top-dose-only effect, or another doubt; inactive = no such curve, though single readings can be large; an effect the other way counts as inactive or inconclusive.

SMILES | DT40 TDP1 CPT | RORg inh | DT40 TDP1 no CPT | Gal4-VP16 FLuc | TDP1 block
CCOC(=O)CN1C(=O)C(=O)c2cccc(C)c21 | ? | 0 | ? | 0 | 0
O=C(Nc1ncnc2sc3c(c12)CCCCC3)c1ccco1 | ? | ? | 0 | ? | 0
O=C(Nc1nc2c(s1)CCCC2)c1cc(-c2ccccc2)nc2ccccc12 | ? | ? | ? | ? | 0
Nc1nc(Sc2ccc([N+](=O)[O-])cc2[N+](=O)[O-])n[nH]1 | ? | 0 | ? | 0 | -
O=C1c2ccccc2C(=O)N1CCc1nc2ccccc2c(=O)n1Cc1ccco1 | 0 | 0 | 0 | 0 | 0
Cn1c(=O)c2c(nc(CN3CCN(c4ccccc4)CC3)n2Cc2ccccc2F)n(C)c1=O | - | 0 | - | ? | 0
COc1ccc(NC(=O)c2ccccc2F)cc1Cl | 0 | 0 | 0 | ? | 0
CC(=O)Nc1cccc(-c2nnc(SCC(=O)c3cc([N+](=O)[O-])ccc3Br)o2)c1 | 5.2µM | - | 5.2µM | - | 0
Cc1cc(C(=O)CN2C(=O)c3ccccc3S2(=O)=O)c(C)n1-c1ccccc1 | 20.6µM | 11.2µM | 23.1µM | 11.2µM | 0
CC(=O)C1=C(c2ccc(Cl)cc2)N(C(C)=O)n2c(nnc2C2CCCCC2)S1 | 13µM | - | ? | - | 0
COc1ccc(-n2c(SCC(=O)NC3CC3)nc3ccccc3c2=O)cc1OC | 0 | - | 0 | - | 0
CCn1cc(C(=O)OCC(=O)c2cc(C)n(-c3ccc(OC(F)F)cc3)c2C)c(=O)c2ccc(C)nc21 | ? | 0 | 13µM | 0 | 0
COC(CNc1ncnc2sc(-c3ccccc3)cc12)OC | ? | ? | ? | 0 | -
COc1ccccc1C(=O)NNC1=C(C(=O)C(F)(F)F)CCC1 | ? | 0.56µM | ? | 5µM | 0
Fc1ccccc1NC(=S)NCc1ccccc1 | 0 | ? | ? | ? | -
CCOc1ccc(NCc2ccccc2OCc2cccc(F)c2)cc1 | ? | 0 | ? | 0 | 0
O=C1C2CCCCC2C(=O)N1c1cccc(OS(=O)(=O)c2ccccc2)c1 (stereo not given) | 0 | 0 | 0 | 0 | 0
Cc1c(Cl)cccc1NC(=S)NCCc1ccc(F)cc1 | 0 | 4.47µM | 0 | 3.55µM | -
CCCCNS(=O)(=O)c1ccc(C)c(-c2nnc3c4ccccc4c(C)nn23)c1 | ? | - | 16µM | - | 0
Clc1ccccc1C1CC(c2ccccc2)Nc2ncnn21 (stereo not given) | 15µM | ? | ? | 0 | 0
CC(C)Cn1c(=O)c2c(nc3n2CCS3)n(C)c1=O | 0 | 0 | 0 | 0 | 0
COc1ccc(NC(=O)C2Cc3cccc(OC)c3O/C2=N\O)cc1 (stereo not given) | ? | 0 | ? | 0 | -
COC(=O)c1c(C)oc(C)c1S(=O)(=O)N(Cc1ccccc1)C(C)C | 13µM | 0 | 16.4µM | 0 | 0
Cc1ccc(-n2nc3c(=O)n(C(C)C(=O)NCc4ccccc4Cl)nc(C)c3c2C)cc1 (stereo not given) | ? | 0 | ? | 0 | 0
CC(=O)NCCNc1nc2c(-c3ccccc3)nnn2c2ccccc12 | ? | ? | 8.2µM | 0 | -
SMILES | DT40 TDP1 CPT | RORg inh | DT40 TDP1 no CPT | Gal4-VP16 FLuc | TDP1 block
CCOC(=O)N1CCN(c2cc(=O)n(-c3ccc(OCC)cc3)c(=O)[nH]2)CC1 | 0 | 0 | 0 | 0 | 0
CC(C)(C)NC(=O)c1oc2ccccc2c1COc1ccccc1 | ? | ? | 13µM | ? | 0
CCCN(CCC)S(=O)(=O)c1ccc(C(=O)Nc2cccc(-c3nc4ccccc4[nH]3)c2)cc1 | 4.6µM | - | 4.6µM | - | 0
Cc1cc(Br)cc2c1N(Cc1ccccc1OC(C)C)C(=O)C2=O | 21µM | - | 4.1µM | - | 0
CCOCCCNC(=O)c1cc2c(-c3ccc(OC)c(OC)c3)nn(C)c2s1 | 7.31µM | - | 18.4µM | - | 0
CCOC(=O)c1[nH]cnc1C(=O)Nc1ccc(C)cc1 | 0 | 12.6µM | 0 | ? | -
COc1cc(C)c(NC(=S)Nc2ccc(C)c(Cl)c2)cc1OC | 0 | 11µM | 0 | ? | 0
O=C(Nc1ccc(F)cc1F)c1cc2ncc(Br)cn2n1 | - | 0 | - | 0 | 0
COCc1ccc(CN2CCCC(CO)(Cc3cccc(Cl)c3)C2)o1 (stereo not given) | ? | 0 | ? | 0 | 0
C[C@@H]1CC=C[C@@H]2[C@H]1C(=O)N(Cc1ccccc1)[C@H]2c1cccc(C#Cc2ccccc2)c1 | 29.1µM | 0 | 10.3µM | 0 | 0
c1ccc(-c2nc3nc4ccccc4nc3n2CC2CCCO2)cc1 (stereo not given) | ? | 0 | 15µM | 0 | -
CC[C@]12c3[nH]c4cc(-c5ccco5)ccc4c3CCN1C(=O)[C@@H](CC(=O)NCC13CC4CC(CC(C4)C1)C3)C[C@@H]2C(=O)N1CCN(C(=O)C2CC2)CC1 | ? | - | 23.1µM | - | 0
CSc1nc(O)c(N=Nc2ccc(F)cc2F)c(=O)[nH]1 | ? | ? | ? | 10µM | -
CC1C(=O)c2ccccc2CC1C(=O)O (stereo not given) | 0 | - | 0 | - | -
CC(=O)c1ccc(N2CCC(c3cc(-c4ccc(Cl)cc4)n[nH]3)CC2)c([N+](=O)[O-])c1 | 7.3µM | 0 | 4.6µM | ? | 0
CC(C)[C@H](NS(=O)(=O)c1ccccc1)C(=O)OCC(=O)NC(=O)c1cccn1C | 0 | 0 | 0 | 0 | 0
COc1ccccc1/C=C\C(=O)NCC(=O)N/N=C/c1cccc(OC)c1O | 7.31µM | 4.47µM | 7.31µM | 7.08µM | ?
O=C(CCN1C(=O)c2ccccc2S1(=O)=O)Nc1ccccc1O | 0 | 0 | 0 | 0 | 0
Cc1ccc(NC(=O)CCS(=O)(=O)c2cc3c(cc2Cl)NC(=O)CO3)cc1 | 0 | 0 | 0 | 0 | 0
O=C1N/C(=N\N=C\c2ccco2)SC1Cc1ccccc1[N+](=O)[O-] (stereo not given) | ? | 3.2µM | ? | 5µM | 0
CC(=O)c1cccc(-n2c(=O)c3c4c(sc3n(CC(=O)c3ccccc3)c2=O)CN(C(C)=O)CC4)c1 | 0 | - | 0 | - | 0
Cc1ccccc1N(C(=O)c1snc(C(N)=O)c1N)C(C(=O)NC1CCCCC1)c1ccc(O)cc1 (stereo not given) | ? | 0 | ? | 0 | 0
CCc1ccc(OCC(=O)NC(NC(=S)Nc2ccccc2OC)C(Cl)(Cl)Cl)cc1 (stereo not given) | ? | ? | ? | ? | 0
C=C1CC(COc2cc(=O)oc3ccccc23)(c2ccccc2)OC1=O (stereo not given) | 1.2µM | - | 1.6µM | - | -
COc1c2c(cc3oc(=O)c4c5ccc(O)cc5oc4c13)OC(C)(C)CC2 | 16µM | - | 16µM | - | -
Cc1ccc(C)c(S(=O)(=O)Nc2ccc(O)c(Sc3ncn[nH]3)c2)c1 | 0 | ? | 0 | 0 | -

High-throughput results (PubChem)
